The term AC50 denotes the concentration giving half of the maximal activity seen.

The source of these data is PubChem BioAssay (EPA / NIEHS).

SMILES strings stand for the structures. Inconclusive results are not listed. Calls of active or inactive are those of the source. Rule for the calls: active = hit-call score of the fitted dose curve at least 0.9, where 1 is the maximum; inconclusive = response in the unintended direction; inactive = score below 0.9.

Assay [1] addresses human CYP2D6, CYP2D6 (gene 1565) (UniProt P10635). Kind of assay: NVS_ADME_hCYP2D6: NovaScreen (NVS) CYP450-related Enzyme Activity (ADME) Assay for human CYP2D6 (AID 2283107). The essentials: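 Cell-free assay using recombinant enzyme expressed in insect cells, with fluorescence-intensity readout of enzyme activity 1 hour after chemical dosing. Loss of signal versus acetonitrile negative control indicates inhibition. Primary screen ran in duplicate at 10 uM; actives were retested in concentration series.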

For assay [2], the target named is human CYP2C9, CYP2C9 (gene 1559) (UniProt P11712). Put plainly: NVS_ADME_hCYP2C9: NovaScreen (NVS) CYP450-related Enzyme Activity (ADME) Assay for human CYP2C9 (AID 2283108). The procedure, abridged:
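Recombinant human CYP2C9 expressed in SF9 cells, fluorogenic substrate, fluorescence read 0.75 h after dosing. Chemicals first run in duplicate at 10 uM, with actives followed in concentration series; loss of signal versus acetonitrile baseline.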

In assay [3] the target is human AKT serine/threonine Kinase 2 (AKT2), AKT2 (gene 208) (UniProt P31751). Kind of assay: NVS_ENZ_hAKT2: NovaScreen (NVS) Enzymatic Assay for human AKT serine/threonine Kinase 2 (AKT2) (AID 2283141). The procedure, abridged:
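Cell-free fluorescence/electrophoretic mobility shift readout of recombinant human AKT2 activity, 1 h after chemical dosing. Duplicate primary screen at 25 uM, then singleton concentration-response up to 50 uM; loss of signal versus DMSO baseline.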

Assay [4] has as its target Cytochrome P450 3A4 (Homo sapiens) (UniProt P08684). Put plainly: NVS_ADME_hCYP3A4: NovaScreen (NVS) CYP450-related Enzyme Activity (ADME) Assay for human CYP3A4 (AID 2283110). The essentials:
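Recombinant CYP3A4 from insect cells, fluorescence enzyme read-out, 0.33 h after chemical addition. Acetonitrile = negative control/baseline. Primary HTS: 10 uM in duplicate; actives re-tested in concentration series.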

The target of assay [5] is human Caspase 4 (CASP4), CASP4 (gene 837) (UniProt P49662). Put plainly: NVS_ENZ_hCASP4: NovaScreen (NVS) Enzymatic Assay for human Caspase 4 (CASP4) (AID 2283143). The essentials: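 Compounds were first tested in duplicate at 25 uM, and hits were titrated singly to a 50 uM maximum. Recombinant protease from E. coli was read by fluorescence 2 h post-dose, and activity loss was fitted against the DMSO baseline.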

Assay [6] concerns the target human Caspase 5 (CASP5), CASP5 (gene 838) (UniProt P51878). Kind of assay: NVS_ENZ_hCASP5: NovaScreen (NVS) Enzymatic Assay for human Caspase 5 (CASP5) (AID 2283137). The essentials:
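Chemicals were first tested in duplicate at 25 uM against recombinant caspase 5 from E. coli. Activity was read by fluorescence intensity 2 hours after dosing. Those passing a preset inhibition threshold were retested in singleton concentration-response up to 50 uM.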

The target of assay [7] is human Beta-secretase (BACE), BACE1 (gene 23621) (UniProt P56817). Put plainly: NVS_ENZ_hBACE: NovaScreen (NVS) Enzymatic Assay for human Beta-secretase (BACE) (AID 2283140).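 Note: hits are inhibitors that reduce fluorescent substrate signal versus DMSO.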 The essentials:
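Fluorescence intensity read-out of protease activity defines this endpoint; signal loss relative to DMSO baseline marks inhibition. Recombinant enzyme from SF9 cells, cell-free format, 1 h exposure. Single-concentration duplicate screen (25 uM) precedes concentration-series follow-up.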

Assay [8] addresses human Dual Specificity Protein Phosphatase 3 (DUSP3), DUSP3 (gene 1845) (UniProt P51452). Kind of assay: NVS_ENZ_hDUSP3: NovaScreen (NVS) Enzymatic Assay for human Dual Specificity Protein Phosphatase 3 (DUSP3) (AID 2283152). The procedure, abridged: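 Cell-free fluorescence-intensity enzyme activity assay with recombinant protein and substrate; loss of signal fitted relative to DMSO baseline. Primary screen in duplicate at 25 uM, actives then run in concentration series; measured 0 h after dosing.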

Assay [9] deals with human Elastase, ELANE (gene 1991) (UniProt P08246). Put plainly: NVS_ENZ_hElastase: NovaScreen (NVS) Enzymatic Assay for human Elastase (AID 2283153). The procedure, abridged: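 Concentration-response to 50 uM max, run singly for chemicals passing a threshold (e.g., 30% inhibition) in a duplicate 25 uM single-point screen. Neutrophil-derived human elastase, absorbance read-out of enzyme activity at 1.5 h; DMSO baseline.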

Assay [10] addresses human AKT serine/threonine Kinase 1 (AKT1), AKT1 (gene 207) (UniProt P31749). Kind of assay: NVS_ENZ_hAKT1: NovaScreen (NVS) Enzymatic Assay for human AKT serine/threonine Kinase 1 (AKT1) (AID 2283138). The procedure, abridged: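 Compounds were first tested in duplicate at 25 uM, and those passing a threshold such as 30% inhibition were run in concentration-response to a maximum of 50 uM. Enzyme activity was measured after 1 h by fluorescence following substrate/product mobility-shift separation.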

For assay [11], the target named is human Acid Phosphatase 1 (ACP1), ACP1 (gene 52) (UniProt P24666). Put plainly: NVS_ENZ_hACP1: NovaScreen (NVS) Enzymatic Assay for human Acid Phosphatase 1 (ACP1) (AID 2283136). The procedure, abridged: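 Cell-free fluorescence read-out of phosphatase activity, substrate and product separated by mobility shift, taken 1.5 h after compound addition; protein produced in Sf9. Single 25 uM duplicate screen, followed by concentration series for actives, scored as signal loss relative to DMSO.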

Another assay addresses CDK2 (gene 1017) (UniProt P24941). Put plainly: NVS_ENZ_hCDK2: NovaScreen (NVS) Enzymatic Assay for human Cyclin-Cependent Kinase 2 (CDK2) (AID 2283144). The essentials:
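Compounds screened in duplicate at 25 uM, then in singleton concentration-response to a maximum of 50 uM, against recombinant CDK2; kinase activity read 1 hr after dosing by fluorescence with mobility-shift separation of substrate and product.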

Assay [12] addresses human Caspase 8 (CASP8), CASP8 (gene 841) (UniProt Q14790). Kind of assay: NVS_ENZ_hCASP8: NovaScreen (NVS) Enzymatic Assay for human Caspase 8 (CASP8) (AID 2283146). The essentials:
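The primary screen tested compounds in duplicate at a single 25 uM concentration, with actives followed up in concentration series. Activity of recombinant (E. coli) protease was measured by fluorescence 1 h post-dose, as signal loss against DMSO.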

Assay [13] has as its target human Colony Stimulating Factor 1 Receptor (CSF1R), CSF1R (gene 1436) (UniProt P07333). Kind of assay: NVS_ENZ_hCSF1R: NovaScreen (NVS) Enzymatic Assay for human Colony Stimulating Factor 1 Receptor (CSF1R) (AID 2283150). The essentials: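 Compounds screened in duplicate at 25 uM, then concentration-response (top 50 uM) for those passing threshold such as 30% inhibition; recombinant CSF1R activity measured 1 h post-dosing via fluorescent substrate/product mobility-shift separation, loss of signal versus DMSO.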

Assay [14] addresses human Ephrin type-A Receptor 1 (EphA1), EPHA1 (gene 2041) (UniProt P21709). Put plainly: NVS_ENZ_hEphA1: NovaScreen (NVS) Enzymatic Assay for human Ephrin type-A Receptor 1 (EphA1) (AID 2283158).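 Note: activity is signal loss versus DMSO meaning EphA1 kinase inhibition.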 The essentials: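 Cell-free enzymatic assay with recombinant EphA1 and fluorescent substrate; product separated by electrophoretic mobility shift, fluorescence intensity read 1 hour after dosing. Loss of signal versus DMSO baseline; primary duplicate screen at 25 uM, actives followed to 50 uM top concentration.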

Assay [15] has as its target Glycogen synthase kinase-3 beta (Homo sapiens) (UniProt P49841). Put plainly: NVS_ENZ_hGSK3b: NovaScreen (NVS) Enzymatic Assay for human Glycogen Synthase Kinase-3 beta (GSK3b) (AID 2283165). The essentials:
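Recombinant enzyme with specific fluorescent substrate, 1 h, product separated by electrophoretic mobility shift. Primary duplicate screen at 25 uM; actives (e.g. 30% inhibition) followed in singleton concentration-response to 50 uM. Signal loss fitted versus DMSO.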

The target of assay [16] is human Casein Kinase 1-delta (CK1D), CSNK1D (gene 1453) (UniProt P48730). Kind of assay: NVS_ENZ_hCK1D: NovaScreen (NVS) Enzymatic Assay for human Casein Kinase 1-delta (CK1D) (AID 2283148). The procedure, abridged: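 Recombinant human CK1-delta, cell-free; fluorescent substrate with electrophoretic mobility-shift separation of product, read 1 h after dosing. Single 25 uM duplicate screen, then concentration-response up to 50 uM; loss of signal vs DMSO.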

Assay [17] addresses human FYN Proto-Oncogene, Src family Tyrosine Kinase (Fyn), FYN (gene 2534) (UniProt P06241). Kind of assay: NVS_ENZ_hFyn: NovaScreen (NVS) Enzymatic Assay for human FYN Proto-Oncogene, Src family Tyrosine Kinase (Fyn) (AID 2283161). The essentials: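 Cell-free kinase activity read by fluorescence after mobility-shift separation of substrate and product, 1 h post-dose. Initial single concentration 25 uM in duplicate, then concentration-response follow-up; DMSO baseline.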

Another assay addresses Caspase-3 (Homo sapiens) (UniProt P42574). Kind of assay: NVS_ENZ_hCASP3: NovaScreen (NVS) Enzymatic Assay for human Caspase 3 (CASP3) (AID 2283139). The procedure, abridged: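 Single-concentration screening at 25 uM in duplicate, with concentration-response follow-up to a 50 uM maximum for chemicals passing the threshold. Caspase-3 (human, E. coli-expressed) activity was read as substrate fluorescence after 1 h, with loss of signal relative to DMSO.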

Chain of human AKT serine/threonine Kinase 1 (AKT1), AKT1 (gene 207) (P31749 whole entry, looked up): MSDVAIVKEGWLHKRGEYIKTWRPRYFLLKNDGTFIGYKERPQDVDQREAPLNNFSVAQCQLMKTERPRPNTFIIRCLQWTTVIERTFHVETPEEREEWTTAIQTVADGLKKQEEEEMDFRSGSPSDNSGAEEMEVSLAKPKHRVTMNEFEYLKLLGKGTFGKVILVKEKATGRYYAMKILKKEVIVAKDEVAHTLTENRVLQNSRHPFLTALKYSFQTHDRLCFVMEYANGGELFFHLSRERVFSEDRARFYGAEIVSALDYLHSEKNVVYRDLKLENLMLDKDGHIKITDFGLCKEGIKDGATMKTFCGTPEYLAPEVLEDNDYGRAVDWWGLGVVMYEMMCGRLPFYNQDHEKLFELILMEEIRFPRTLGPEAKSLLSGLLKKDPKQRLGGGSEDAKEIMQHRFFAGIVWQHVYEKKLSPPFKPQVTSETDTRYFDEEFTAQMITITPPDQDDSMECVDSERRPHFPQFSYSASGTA
Chain of human AKT serine/threonine Kinase 2 (AKT2), AKT2 (gene 208) (P31751 whole entry, looked up): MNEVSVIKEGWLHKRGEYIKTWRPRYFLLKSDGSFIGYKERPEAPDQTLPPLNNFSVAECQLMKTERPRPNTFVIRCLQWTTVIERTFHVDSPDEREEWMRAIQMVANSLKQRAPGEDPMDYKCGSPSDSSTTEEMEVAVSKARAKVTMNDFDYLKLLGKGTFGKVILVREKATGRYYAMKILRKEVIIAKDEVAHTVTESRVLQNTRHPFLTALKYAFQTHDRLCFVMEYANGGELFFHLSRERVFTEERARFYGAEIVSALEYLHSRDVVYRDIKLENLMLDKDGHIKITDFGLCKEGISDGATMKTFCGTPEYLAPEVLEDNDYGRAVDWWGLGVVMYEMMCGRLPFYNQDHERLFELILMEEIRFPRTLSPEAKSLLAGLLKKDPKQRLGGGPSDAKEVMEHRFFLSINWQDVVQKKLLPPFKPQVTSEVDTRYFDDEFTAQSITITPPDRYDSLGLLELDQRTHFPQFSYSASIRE
Chain of Glycogen synthase kinase-3 beta (Homo sapiens) (P49841 whole entry, looked up): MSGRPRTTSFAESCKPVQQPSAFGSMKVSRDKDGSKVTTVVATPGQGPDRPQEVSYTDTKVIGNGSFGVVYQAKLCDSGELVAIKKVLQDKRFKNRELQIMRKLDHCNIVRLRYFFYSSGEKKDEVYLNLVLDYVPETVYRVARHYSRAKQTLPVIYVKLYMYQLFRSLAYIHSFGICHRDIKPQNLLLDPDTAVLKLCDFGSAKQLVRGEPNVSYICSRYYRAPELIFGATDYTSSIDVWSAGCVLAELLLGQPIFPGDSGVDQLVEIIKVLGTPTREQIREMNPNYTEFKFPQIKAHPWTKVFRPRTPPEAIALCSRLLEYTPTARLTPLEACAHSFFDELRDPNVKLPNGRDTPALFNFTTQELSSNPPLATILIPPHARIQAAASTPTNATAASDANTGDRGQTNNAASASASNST
Chain of human Caspase 5 (CASP5), CASP5 (gene 838) (P51878 whole entry, looked up): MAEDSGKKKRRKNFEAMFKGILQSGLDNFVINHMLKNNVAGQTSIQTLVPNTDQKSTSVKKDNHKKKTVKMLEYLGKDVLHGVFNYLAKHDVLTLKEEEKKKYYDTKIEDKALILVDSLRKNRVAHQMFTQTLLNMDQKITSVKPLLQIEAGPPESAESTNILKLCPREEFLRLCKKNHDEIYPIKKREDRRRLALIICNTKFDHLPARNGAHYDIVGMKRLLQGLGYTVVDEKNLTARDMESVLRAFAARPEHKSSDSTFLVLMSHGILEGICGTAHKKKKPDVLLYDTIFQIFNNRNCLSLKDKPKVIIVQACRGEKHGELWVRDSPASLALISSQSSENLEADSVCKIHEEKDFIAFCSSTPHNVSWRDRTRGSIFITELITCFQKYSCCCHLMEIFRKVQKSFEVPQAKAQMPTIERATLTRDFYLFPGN
Chain of human Beta-secretase (BACE), BACE1 (gene 23621) (P56817 whole entry, looked up): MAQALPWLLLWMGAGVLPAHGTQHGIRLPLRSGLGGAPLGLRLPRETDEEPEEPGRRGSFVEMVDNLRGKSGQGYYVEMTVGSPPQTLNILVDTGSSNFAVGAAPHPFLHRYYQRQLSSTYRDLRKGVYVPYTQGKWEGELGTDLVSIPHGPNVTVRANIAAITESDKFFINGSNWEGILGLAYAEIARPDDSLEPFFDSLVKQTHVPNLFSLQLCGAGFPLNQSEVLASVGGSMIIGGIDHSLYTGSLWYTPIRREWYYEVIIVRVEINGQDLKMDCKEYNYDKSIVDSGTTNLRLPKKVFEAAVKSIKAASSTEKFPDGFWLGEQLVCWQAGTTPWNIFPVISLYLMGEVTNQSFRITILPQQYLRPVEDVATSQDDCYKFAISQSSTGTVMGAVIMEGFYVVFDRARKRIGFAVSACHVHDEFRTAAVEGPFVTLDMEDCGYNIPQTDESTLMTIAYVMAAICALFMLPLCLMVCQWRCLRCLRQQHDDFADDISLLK
Chain of human Dual Specificity Protein Phosphatase 3 (DUSP3), DUSP3 (gene 1845) (P51452 whole entry, looked up): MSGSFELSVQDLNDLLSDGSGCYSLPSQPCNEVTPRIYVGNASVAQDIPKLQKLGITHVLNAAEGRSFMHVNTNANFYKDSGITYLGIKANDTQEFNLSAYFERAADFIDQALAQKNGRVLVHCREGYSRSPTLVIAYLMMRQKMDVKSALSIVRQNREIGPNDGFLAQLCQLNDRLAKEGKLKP
Chain of Cytochrome P450 3A4 (Homo sapiens) (P08684 whole entry, looked up): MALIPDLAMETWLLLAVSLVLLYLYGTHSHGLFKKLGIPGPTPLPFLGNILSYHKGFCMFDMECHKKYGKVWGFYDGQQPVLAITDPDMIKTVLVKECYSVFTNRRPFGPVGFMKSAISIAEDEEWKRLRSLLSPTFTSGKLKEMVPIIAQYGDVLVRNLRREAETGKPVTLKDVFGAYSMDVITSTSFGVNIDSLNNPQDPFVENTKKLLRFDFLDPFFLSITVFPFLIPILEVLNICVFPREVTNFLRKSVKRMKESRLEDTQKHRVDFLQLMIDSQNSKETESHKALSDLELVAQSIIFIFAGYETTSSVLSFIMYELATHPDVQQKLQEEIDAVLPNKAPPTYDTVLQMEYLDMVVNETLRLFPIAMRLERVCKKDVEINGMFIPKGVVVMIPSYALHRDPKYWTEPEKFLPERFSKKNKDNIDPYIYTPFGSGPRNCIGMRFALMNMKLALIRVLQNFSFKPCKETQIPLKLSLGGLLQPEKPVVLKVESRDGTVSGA
Chain of human Caspase 8 (CASP8), CASP8 (gene 841) (Q14790 whole entry, looked up): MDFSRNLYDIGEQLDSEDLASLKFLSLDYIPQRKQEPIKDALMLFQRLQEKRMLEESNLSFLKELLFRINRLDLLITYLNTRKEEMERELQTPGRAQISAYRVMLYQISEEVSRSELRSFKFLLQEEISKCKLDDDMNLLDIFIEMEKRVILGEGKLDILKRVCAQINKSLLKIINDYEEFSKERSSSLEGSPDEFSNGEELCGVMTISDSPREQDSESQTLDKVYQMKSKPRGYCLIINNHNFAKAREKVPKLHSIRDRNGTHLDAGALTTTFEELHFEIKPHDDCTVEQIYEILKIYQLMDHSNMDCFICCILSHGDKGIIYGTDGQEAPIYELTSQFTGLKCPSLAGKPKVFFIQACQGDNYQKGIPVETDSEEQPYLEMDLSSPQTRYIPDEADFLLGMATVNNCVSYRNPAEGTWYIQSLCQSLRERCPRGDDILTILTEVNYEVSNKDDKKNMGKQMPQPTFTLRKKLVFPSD
Chain of human CYP2C9, CYP2C9 (gene 1559) (P11712 whole entry, looked up): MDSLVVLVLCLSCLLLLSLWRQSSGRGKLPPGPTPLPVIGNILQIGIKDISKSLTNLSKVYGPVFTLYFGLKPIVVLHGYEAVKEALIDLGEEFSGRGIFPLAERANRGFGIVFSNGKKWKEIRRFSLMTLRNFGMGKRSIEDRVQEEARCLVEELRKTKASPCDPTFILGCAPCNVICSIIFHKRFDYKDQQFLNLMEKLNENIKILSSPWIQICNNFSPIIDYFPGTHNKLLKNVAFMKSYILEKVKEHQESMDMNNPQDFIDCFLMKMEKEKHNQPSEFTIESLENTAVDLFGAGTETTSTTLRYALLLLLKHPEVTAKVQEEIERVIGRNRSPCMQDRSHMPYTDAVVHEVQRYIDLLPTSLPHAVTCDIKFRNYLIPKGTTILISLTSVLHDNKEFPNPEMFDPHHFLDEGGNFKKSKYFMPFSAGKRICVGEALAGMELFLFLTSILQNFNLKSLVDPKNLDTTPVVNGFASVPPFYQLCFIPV
Chain of human Acid Phosphatase 1 (ACP1), ACP1 (gene 52) (P24666 whole entry, looked up): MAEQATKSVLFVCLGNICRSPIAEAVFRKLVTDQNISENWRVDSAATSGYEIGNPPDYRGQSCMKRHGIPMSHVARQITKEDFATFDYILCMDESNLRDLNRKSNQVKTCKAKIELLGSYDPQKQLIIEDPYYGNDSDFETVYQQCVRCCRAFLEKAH
Chain of human CYP2D6, CYP2D6 (gene 1565) (P10635 whole entry, looked up): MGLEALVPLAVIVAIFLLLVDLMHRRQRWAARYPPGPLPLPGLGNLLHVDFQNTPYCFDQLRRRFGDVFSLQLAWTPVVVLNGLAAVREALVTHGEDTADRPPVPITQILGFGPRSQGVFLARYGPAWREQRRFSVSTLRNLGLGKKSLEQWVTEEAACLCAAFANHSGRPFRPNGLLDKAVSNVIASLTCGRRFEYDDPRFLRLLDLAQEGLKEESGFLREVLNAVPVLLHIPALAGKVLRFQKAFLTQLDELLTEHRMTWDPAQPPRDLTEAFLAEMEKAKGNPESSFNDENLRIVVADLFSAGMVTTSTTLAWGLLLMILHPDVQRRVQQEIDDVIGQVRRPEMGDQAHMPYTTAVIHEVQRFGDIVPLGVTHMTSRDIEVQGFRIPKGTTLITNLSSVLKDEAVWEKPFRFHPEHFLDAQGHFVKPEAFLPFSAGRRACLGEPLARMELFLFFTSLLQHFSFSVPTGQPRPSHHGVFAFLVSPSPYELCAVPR
Chain of human Elastase, ELANE (gene 1991) (P08246 whole entry, looked up): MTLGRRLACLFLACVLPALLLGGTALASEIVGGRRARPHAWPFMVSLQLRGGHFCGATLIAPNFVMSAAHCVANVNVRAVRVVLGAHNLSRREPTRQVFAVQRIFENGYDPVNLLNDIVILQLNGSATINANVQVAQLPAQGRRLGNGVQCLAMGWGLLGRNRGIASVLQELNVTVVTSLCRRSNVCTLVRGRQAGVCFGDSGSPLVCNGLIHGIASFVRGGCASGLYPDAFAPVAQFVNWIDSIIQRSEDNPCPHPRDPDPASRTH

For the molecule `CCOC(=O)CCC(=O)OCC`, the call in assay [1], in assay [2] and in assay [3] was inactive.

On to `COc1ccc2c(c1)c(CC(=O)O)c(C)n2C(=O)c1ccc(Cl)cc1`, for which the half-maximal activity concentration (AC50) in [4] was 10 µM (active).

On to `COc1ccc(S(=O)(=O)N2C(=O)[C@@](c3ccccc3OC)(N3C[C@H](O)C[C@H]3C(=O)N(C)C)c3cc(Cl)ccc32)c(OC)c1`, for which, in assay [4], the half-maximal activity concentration (AC50) is 4.57 µM (active). The molecule was classed as inactive in [5].

On to `CCCCC(CC)COC(=O)CC(C(=O)OCC(CC)CCCC)S(=O)(=O)O` (stereo not given), for which the half-maximal activity concentration (AC50) in assay [2] is 3.5 µM (active); in assay [6] it was 15.2 µM (active); in assay [7], 1.35 µM (active); in assay [8], 14.7 µM (active); in assay [9], 25 µM (active).

Regarding `CC(C)(C)c1cc(O)c(C(C)(C)C)cc1O`, the molecule was called inactive in assay [10].

For the molecule `CCOC(=O)C(C)(C)Oc1ccc(Cl)cc1`, the molecule was classed as inactive in assay [11] and in assay [7].

As for `FC(F)(F)C(F)(F)C(F)(F)C(F)(F)C(F)(F)C(F)(F)CCI`, the molecule was called inactive (in assay [11]; in the assay with CDK2 (gene 1017); in assay [12]; in assay [13]; in assay [14]; in [15]).

Regarding `Cc1ccc2ncccc2c1`, the result in assay [11], in [6], in assay [7] and in [3] was inactive. For the same molecule, the AC50 in assay [16] was 4.96 µM (active).

For the molecule `CCCCCCC(=O)OCC`, the molecule was classed as inactive in assay [1]. Moreover, the AC50 in assay [2] was 14.8 µM (active).

For the molecule `COc1ccc(C)cc1N`, in assay [6], the outcome was inactive.

For the molecule `CC1=C(/C=C/C(C)=C/C=C/C(C)=C/CO)C(C)(C)CCC1`, the AC50 in assay [2] was 18.2 µM (active); in assay [6], 39.9 µM (active); in assay [9], 21.8 µM (active). The molecule was classed as inactive (in [10]; in [3]; in [5]; with CDK2 (gene 1017); in [16]; in assay [17]).

Take `Oc1ccc2c(c1)OC[C@@H](N1CCC(O)(c3ccc(F)cc3)CC1)[C@H]2O`: the molecule was classed as inactive in assay [1] and in assay [8].

For the molecule `CC=Cc1ccc(O)c(OC)c1`, in assay [2], the molecule was called inactive.

Take `CCCCCCCCCCCCCCCC`: the call in [10] was inactive.

For `CCCc1cc(=O)[nH]c(=S)[nH]1`, the result (in assay [11]; with Caspase-3 (Homo sapiens); in [15]) was inactive.

For the molecule `C=CCOC(=O)c1ccccc1C(=O)OCC=C`, the AC50 in assay [4] is 6.19 µM (active). Moreover, the result in assay [15] was inactive.

In the case of `CC1(C)CC(N=C=O)CC(C)(CN=C=O)C1` (stereo not given), the molecule was classed as inactive in [6] and in assay [12]. Besides, the AC50 in assay [3] was 6.21 µM (active).

In the case of `O=C(O)Cc1ccccc1Nc1c(Cl)cccc1Cl`, the outcome in assay [1] and in assay [11] was inactive. The concentration at half-maximal activity (AC50) in assay [12] was 12.3 µM (active).

Regarding `CCCCCCCCCCCCCCCCCC(=O)O`, the AC50 was 0.719 µM (active) in [6], 19.6 µM (active) in assay [8] and 7.85 µM (active) in assay [9].
